The list is not random: actives were taken first. Their share in the collection is about 1.7%.
PABP1 MLLE inh: inhibitors of PABP1 MLLE–PAM2 peptide binding, primary screen, biochemical, fluorescence polarization, FITC-PAM2, GST-MLLE | inhibition, % at 20 µM | actives 0.36% (n = 360,000) | AID 588489, 2011; in the data active means inhibition above about 35%, passing the limit was not always enough;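 further: plate controls were DMSO wells with GST-MLLE for no effect and wells lacking GST-MLLE protein for full effect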
EBV gp42 block: Epstein-Barr virus gp42 inhibitors, primary screen, biochemical, uHTS, fluorescence polarization; Glycoprotein 42 (Epstein-Barr virus (strain AG876)), Q1HVG2; AID 1085, 2008; inhibition, % (tested at 21.74 µM); Fluorescence polarization binding assay, mP read-out; actives 0.42% (n = 220,000); in the data active means inhibition above about 50%
PABP polyA inh: PABP poly(A) RNA binding inhibitors, primary screen, biochemical, fluorescence polarization, uHTS; calls only at 35 µM; actives 1% (n = 290,000);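 further: calls also rest on retests at 20 µM and on dose response follow-up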
eIF4H FP inh: human eIF4H binding inhibitors, primary screen, translation initiation inhibitor project, biochemical, uHTS, fluorescence polarization; Eukaryotic translation initiation factor 4H (Homo sapiens), Q15056; eIF4H fluorescence polarization binding assay; inhibition, % at 35 µM; actives 0.94% (n = 290,000); AID 2012, 2009;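 further: calls also rest on retests at 20 µM and on dose response follow-up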
eIF4E-4G inh: eIF4E–eIF4G protein interaction inhibitors, primary screen, biochemical, uHTS, TR-FRET, eIF4GI fragment. Eukaryotic translation initiation factor 4E (Mus musculus) + Eukaryotic translation …. TR-FRET eIF4E-eIF4GI(517-606) binding, 2 h. inhibition, % at 21.7 µM. actives 0.37% (n = 220,000);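 active means inhibition above about 30%, limit read from the data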;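 further: 0% = full FRET control wells and 100% = background wells lacking eIF4GI fragment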
Active calls of the source: *; i = inactive; ? = inconclusive; · = not tested or not shown; + = active, no number. Unless noted, how the calls were made is not given here.

SMILES | PABP1 MLLE inh | EBV gp42 block | PABP polyA inh | eIF4H FP inh | eIF4E-4G inh
COc1ccc(CCN2C(=O)c3cccc4c(C(=O)N5CCCCC5)ccc(c34)C2=O)cc1OC | -5 | -3 | i | 4 | 1
CCC(C)NC(=O)[C@H]1N2C(=O)c3c(ccc(OC)c3OC)C2SC1(C)C (some centres not stated) | 43* | · | i | 6 | ·
O=C(O)CSc1cc(NS(=O)(=O)c2cccc([N+](=O)[O-])c2)c2ccccc2c1O | 43* | -2 | i | -6 | 24
O=C1c2c(O)cccc2Cc2cccc(O)c21 | 46* | · | · | · | ·
Cc1n[nH]c(=O)c2c(NC(=O)CSc3c(Cl)cccc3Cl)oc(C)c12 | 43* | · | · | · | ·
N#Cc1cc2c([nH]c1=S)CCCCCC2 | 38* | 2 | i | -5 | 3
O=C1c2ccccc2COc2ccc(O)cc21 | 8 | -10 | i | 51* | 0
Cn1c(=O)c2c(-c3ccccc3)n(-c3ccc(N)cc3)cc2n(C)c1=O | 57* | · | · | · | ·
Cc1ccc2nc(/C(C#N)=C\c3ccc(Oc4ccc([N+](=O)[O-])cn4)cc3)[nH]c2c1 | -67 | -42 | i | ? | 1
CCCn1c(C2CC(=O)N(c3ccc(C)cc3)C2)nc2ccccc21 (configuration not stated) | -3 | -6 | i | -3 | 3
O=c1cc2oc3cc(O)c(O)cc3c(-c3ccccc3[N+](=O)[O-])c-2cc1O | -11 | · | + | 50* | ·
COc1ccc(CCNC(=O)COC(=O)CNS(=O)(=O)c2ccc(SC)c([N+](=O)[O-])c2)cc1 | -9 | · | · | · | ·
Cc1ccc(N=C(N)N=C(N)N)cc1 | 1 | -13 | i | -2 | -7
CCN(CC)c1ccc2cc(C(=O)Nc3ccc(-n4cnnn4)c(OC)c3)c(=O)oc2c1 | · | · | + | 76* | ·
FC(F)(F)c1ccc(C2Nc3cccc4cccc(c34)N2)cc1 | -4 | 4 | i | 67 | 1
COCCn1nnnc1CN(Cc1cc2cc(OC)c(OC)cc2[nH]c1=O)C1CCCC1 | 5 | 7 | + | 51* | 3
CCCCn1c(=O)c(CCC(=O)OCC(=O)NC(=O)NCCC(C)C)nc2ccccc21 | 18 | -31 | i | + | 11
CN(CC(=O)Nc1c(Cl)cccc1Cl)C(=O)c1ccc2ccccc2n1 | -16 | · | · | · | ·
COc1ccc(Cn2nnnc2CN(Cc2cc3ccc(C)cc3[nH]c2=O)C2CCCC2)cc1 | -11 | -1 | i | -14 | -9
COc1ccc(NC(=O)NC(=O)c2cc(OCC(F)(F)F)ccc2OCC(F)(F)F)cc1 | 6 | 74* | i | 1 | 3
Nc1c(C(=O)NCc2cccnc2)sc(=S)n1-c1ccccc1 | 33 | -8 | i | -4 | 33*
NS(=O)(=O)c1ccc(CCNC(=O)C(c2ccccc2)c2ccccc2)cc1 | -6 | · | i | 9 | ·
O=C(N/N=C/c1ccco1)c1cc(-c2ccc(Br)s2)[nH]n1 | -5 | 3 | i | 8 | -5
O=C(NC(=S)Nc1ccc(N2CCOCC2)cc1)c1ccc(Cl)cc1 | 30 | -17 | i | -1 | -1
O=C(CSc1ccc2c(c1)OCCO2)NCCc1ccc(Cl)cc1Cl | 40* | -1 | i | -12 | -10
SMILES | PABP1 MLLE inh | EBV gp42 block | PABP polyA inh | eIF4H FP inh | eIF4E-4G inh
O=C(NC(=S)Nc1cccc2cc(O)ccc12)c1ccco1 | 38 | · | i | 1 | ·
O=C(N/N=C/c1sc(=O)[nH]c1-[n+]1ccccc1)c1ccccc1[O-] | 61* | 41 | i | 40 | 1
CCc1ccccc1NC(=O)CCS(=O)(=O)c1ccc(OC)cc1 | 16 | · | i | 54* | ·
CCCn1c(C)cc(C(=O)COc2ccc(C)nc2[N+](=O)[O-])c1C | -2 | -6 | + | 69* | 0
COc1ccc2nc(/C(C#N)=C\c3ccc(Oc4ccc([N+](=O)[O-])cn4)cc3)[nH]c2c1 | -82 | -21 | + | 84* | 5
Cc1ccc(S(=O)(=O)N(C)C)cc1NC(=S)NNC(=O)C1CC1 | -28 | -13 | i | -2 | 2
CN1CCc2c(sc3c2C(=O)NC(c2ccccn2)N3)C1 (configuration not stated) | 51 | 11 | ? | ? | -7
CC(=O)Nc1c(O)nc(SCC(=O)Nc2nnc(SCc3ccccc3)s2)[nH]c1=O | 23 | -2 | i | 10 | 0

Screening results deposited in PubChem BioAssay by several laboratories.
